Bioassay records (PubChem)
An excerpt weighted towards active compounds, which were near 3.4% of everything screened.
MITF primary = inhibitors of human MITF; O75030; AlphaScreen MITF homodimerization, bead proximity signal; inhibition, % at 2.6 µM; hit rate 0.91% among 650,000; AID 1259374; in the data active means inhibition above about 50%;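 further: 0% = vehicle wells with protein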
FBW7 act = activators of human E3 ligase FBW7 | Q969H0 | AlphaScreen FBW7–phospho-cyclin E peptide binding, activator screen | normalized activity (activation), % at 26.1 µM | hit rate 0.13% among 650,000 | AID 1259310; in the data active means normalized activity above about 1.9%;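 further: purified mutant Fbw7 with reduced substrate affinity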
TEAD-YAP block = TEAD-YAP interaction inhibition | HEK-TIYL cells, TEAD-Gal4/YAP UAS-luciferase luminescence | inhibition, % at 9.12 µM | hit rate 1.4% among 640,000 | AID 1259422; in the data active means inhibition above about 32%;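 further: 0% = median of test compound wells and 100% = reference inhibitor wells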
GPR151 activ = activators of human GPR151. PathHunter beta-arrestin GPR151 cells, luminescence. activation, % at 11.2 µM. Q8TDV0. hit rate 1% among 650,000; in the data active means activation above about 4.9%;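 further: 0% = median of compound wells and 100% = cells with positive control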
Target sequence (Q8TDV0 whole entry, looked up): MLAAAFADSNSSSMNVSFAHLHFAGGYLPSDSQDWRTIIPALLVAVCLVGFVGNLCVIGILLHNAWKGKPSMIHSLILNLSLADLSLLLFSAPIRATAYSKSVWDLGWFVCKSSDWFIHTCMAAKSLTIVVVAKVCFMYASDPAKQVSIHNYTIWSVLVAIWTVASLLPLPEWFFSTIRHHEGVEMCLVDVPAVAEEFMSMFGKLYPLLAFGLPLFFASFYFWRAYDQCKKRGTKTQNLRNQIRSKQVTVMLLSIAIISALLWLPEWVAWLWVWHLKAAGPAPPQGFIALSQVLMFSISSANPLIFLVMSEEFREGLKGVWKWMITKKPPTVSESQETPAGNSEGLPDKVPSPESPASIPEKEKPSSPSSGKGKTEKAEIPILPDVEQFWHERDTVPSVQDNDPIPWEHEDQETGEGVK
Starred values were filed as active, the others as inactive; ! = not active in a repeat.

SMILES	MITF primary	FBW7 act	TEAD-YAP block	GPR151 activ
COc1ccc(NC(=O)Cn2c(-n3nc(C)cc3C)nc(C)cc2=O)cc1	-0.3	-1.0	-11.2	-0.6
O=C(Nc1ccc(CN2CCOCC2)cc1)c1ccc(-c2ccccc2)cc1	-7.4	-0.1	17.1	0.4
CCC(=O)N1CCN(c2ccc(NC(=O)c3ccco3)cc2Cl)CC1	-7.5	-0.1	-24.5	3.3
O=c1nc(N2CCCCC2)nc(N2CCOCC2)[nH]1	5.7	-0.1	-4.0	-0.4
Oc1c(C(Nc2ccccn2)c2cccc(F)c2)ccc2cccnc12 (stereo not drawn)	0.2	-0.3	21.0	0.5
CCN1CCN(c2ncc(C(=O)Nc3ccc(C(F)(F)F)cc3)c3ccccc23)CC1	-1.4	0.3	-4.7	0.0
O=C(O)c1cccc(NC(=O)c2cc3ccccc3o2)c1	0.7	-0.1	39.1*	2.5
COc1cccc(-c2cnc(NCc3cccc(Cl)c3)n2C)c1	23.8	0.4	40.9*	-1.0
N#CC1=C(N)Oc2cc(N)ccc2C1C1CCCCC1 (stereo not drawn)	-2.3	0.1	46.4*	1.8
COc1ccccc1CNC(=O)COc1ccccc1	-0.3	0.1	-24.5	3.8
O=C(CN1CCCC1)N/N=C/c1c(O)ccc2ccccc12	58.2*	-1.8	87.5*	0.0
O=Cc1ccc(OCC(=O)N2CCN(c3ccccc3)CC2)cc1	-1.9	0.1	13.9	0.6
O=C(/C=C/c1ccc(F)cc1)N1CCc2ccccc21	-2.2	0.1	55.9*	-4.0
CN1CCCC1=Nc1ccccc1C#N	-4.7	0.0	-8.3	1.4
COc1ccc2cc3cc(C(=O)NC4CC4)sc3nc2c1	-0.6	0.0	74.2*	-5.1
COc1ccc2[nH]c(C)c(CN(C)C)c(=O)c2c1	-3.5	0.0	14.6	0.0
c1ccc(COc2ccc(OCCCCN3CCNCC3)cc2)cc1	55.8*	0.1	-14.4	0.4
CC(C)NCCOCCOc1c(Cl)cccc1Cl	34.8	-0.2	-17.7	0.0
CCOc1ccc(NC(=O)c2ccc(F)c(S(=O)(=O)N(Cc3ccco3)CC3CCCO3)c2)cc1 (stereo not drawn)	27.3	0.1	46.2*	1.1
COc1cccc(-c2nnc3sc(CN4CCc5ccccc5C4)cn23)c1	3.4	0.1	49.3*	1.0
Cc1cc2ncn(S(=O)(=O)c3ccc(Cl)c(Cl)c3)c2cc1C	10.1	0.1	3.6	-0.8
COc1ccccc1N1CCN(c2ncnc3c2cnn3-c2ccc(C)cc2C)CC1	5.0	-0.2	58.5*	-0.1
COc1ccc(C(=O)N2CCN(Cc3ccc(SC)cc3)CC2)cc1	36.6	-0.1	42.8*	-1.7
O=C(Nc1nc2c(s1)CCc1ccccc1-2)c1ccco1	-25.2	-0.2	-25.3	0.0
CCCCCNC(=O)COc1cccc2c1OC(C)(C)C2	7.8	-0.1	-10.8	3.6
SMILES	MITF primary	FBW7 act	TEAD-YAP block	GPR151 activ
CC(=O)C1=C(O)C(=O)N(Cc2ccco2)C1c1ccccc1[N+](=O)[O-] (stereo not drawn)	9.8	-0.1	6.2	1.8
CC(C)c1nnc(C2CCN(C(=O)NCc3cccc4ccccc34)CC2)o1	-2.3	2.0*	-3.4	3.9
Cc1ccc(C)c(-n2c(CNC(=O)c3ccc(S(=O)(=O)N4CCCC4)cc3)nnc2SCC(=O)Nc2nccs2)c1	-7.8	0.1	-5.1	1.7
COc1ccccc1N1CCN(C(=O)c2cc(Br)cc(Br)c2)CC1	14.8	0.4	58.4*	0.5
Cc1cccc(N2CCN(C(=O)c3c(-c4ccccc4)noc3C)CC2)c1C	-6.7	-0.1	53.0*	0.5
CC(Cc1ccco1)NC(=O)c1cc2ccccc2oc1=O (stereo not drawn)	-6.4	3.0*	-21.2	0.2
O=C(CCCN1C(=O)c2ccccc2C1=O)OCC(=O)c1ccc(Cl)cc1	2.4	-0.1	-0.2	-0.6
COc1ccc(CC(=O)Nc2ccc(-c3cn[nH]c3)cc2N2CCN(C)CC2)cc1	-1.5	0.6	-13.1	1.2
COc1ccc2cc3[n+](cc2c1OC)CCc1cc2c(cc1-3)OCO2	2.4	-0.2	56.1*!	0.0
c1ccc2c(Nc3nccc(Nc4ccc(N5CCOCC5)cc4)n3)nccc2c1	15.1	-0.3	61.6*	3.9
COCCNc1ccc2ncc(-c3ccc(F)cc3)n2n1	-8.7	0.0	14.1	-0.1
COc1ccc(Cl)cc1C(=O)Nc1ccc2oc(-c3ccc(C(C)(C)C)cc3)nc2c1	8.1	0.5	38.0*	-0.2
COc1ccc(OC)c(NS(=O)(=O)c2ccc(SC)cc2)c1	16.4	0.2	52.3*	1.1
C=CCNc1cc(-c2ccccn2)nc(-c2ccccn2)n1	115.0*	-1.0	49.5*	1.4
COc1ccc(C(=O)c2oc3ccc(N)cc3c2C)cc1	-5.2	0.5	51.8*	1.5
Clc1cccc(-n2ncc3c(N4CCOCC4)ncnc32)c1	-16.0	-0.1	71.3*	-2.8
CCOc1ccc(S(=O)(=O)Nc2cc(OC)ccc2OC)cc1	14.1	1.2	63.3*	-1.8
c1cnc2c(CN3CCc4nncn4CC3)cccc2c1	-12.1	0.0	9.6	-0.8
COc1ccc(C2=NN(C(=O)CSc3nnc(CNC(=O)c4ccco4)n3-c3cc(C)ccc3C)C(c3ccc(OC)cc3)C2)cc1 (stereo not drawn)	-0.9	3.6*	-5.3	1.3
COC(=O)c1c(NC(=O)CSc2ncnc3sc(C)c(C)c23)sc2c1CCC2	9.6	0.1	-0.5	-0.1
CCc1cccc2c(C#N)cn(CC(=O)N3CCCC3)c12	-0.9	0.0	-0.5	1.6
CCCCN(CC)S(=O)(=O)c1ccccc1[N+](=O)[O-]	7.8	-0.2	47.1*	0.9
CCN(CC)c1ccc(/C=C2/C(=O)N(c3ccccc3)N=C2C)cc1	68.1*	-1.8	11.3	-1.2
CCOC(=O)c1ccc(-n2sc3c(c2=S)-c2cc(C)ccc2NC3(C)C)cc1	75.8*	0.3	10.2	-1.0
CCNC(=O)C(=O)N/N=C/c1cc([N+](=O)[O-])ccc1O	73.6*	-0.8	5.4	0.9
Cc1cc(C(=O)N2CCCC(C(=O)Nc3cccc(-c4ccc(F)cc4)c3)C2)n(C)n1 (stereo not drawn)	16.6	0.2	45.3*	2.1
CCNc1ccc(C(=O)NN)cc1[N+](=O)[O-]	0.3	-0.3	35.0*	2.2
CC1=NN(c2ccc(Cl)cc2)C(=O)/C1=C\c1ccc([N+](=O)[O-])o1	-14.6	-0.7	7.0	-0.7
Brc1ccc(-c2c[n+]3c(n2-c2ccccc2)SCC3)cc1	-10.9	0.0	3.3	-0.5
